Measured values as given in PubChem BioAssay (NCATS).
Calls of active or inactive are those of the source. Calls follow the shape of the dose curve; as a rule, active = well fitted inhibition curve with a large enough effect; inconclusive = small, poorly fitted or top-dose-only effect; inactive = flat fitted curve, though single readings scatter. *1 amine or outer side, *2 acyl side, *3 side chain or, on linkers, in order; H or OH if unused. Where a SMILES comes first, the peptide text is derived from it. [ ]: non-standard residue; d: D form. X4 = CC(C)=CCc1cc(C(O)C(N[*:1])C(=O)[*:2])ccc1O

system: Nanoluciferase (engineered Oplophorus gracilirostris luciferase); test: Primary Nanoluciferase (NLuc) qHTS assay for identification of artifact compounds. (AID 1845222); conditions: NLuc-conditioned medium, Nano-Glo luminescence, 5 min; series mostly up to 54.1 µM; activity, negative = inhibition: at the top concentration
Description: PI: Alexander Tropsha Ph.D.
UNC Eshelman School of Pharmacy
University of North Carolina, Chapel Hill, North Carolina
Hits from high-throughput screening (HTS) of chemical libraries are often false positives due to their interference with the assay detection technology. In response to this problem, we generated the largest publicly available library of chemical liabilities and developed a free webtool to predict HTS artifacts, both of which are described herein. More specifically, we generated, curated, and integrated HTS datasets for thiol reactivity, redox activity, and luciferase (firefly and nano) activity. Using these curated datasets, we developed and validated several Quantitative Structure-Interference Relationship (QSIR) models to predict nuisance behavior. […] These models were employed for virtual profiling of the National Center for Advancing Translational Science's (NCATS) in-house library, and 256 compounds for each assay were selected for the experimental validation of nuisance behavior. The BA for these external predictions ranged from 58 to 78% for compounds within the applicability domains of the models. […] The models developed in this study, along with aggregation models previously developed by our group (SCAM Detective) were implemented in "Liability Predictor," an online tool which may be used as part of chemical library design or for triaging HTS hits. Both the models and the curated datasets are publicly available at https://liability.mml.unc.edu/.
SEQUENCE No. (e.g., 1, 2, 3, etc.); […] (e.g., Cells, Incubation, Reagent, etc.); VALUE; DESCRIPTION.
1; Reagent; 2 uL; Nanoluciferase media.
2; Compounds and control; 16 nL; Kalypsis pin tool (Wako USA) equipped with a 1536-well pin head.
4; Reagent; 2 uL; Luciferase enzyme.
6; Detection; Luminescence, ViewLux microplate reader.
NOTES (numbers refer to Sequence numbers above)
1. Medium was collected from the culture flasks of NLuc-expressing S16 cells (80% confluent) prior to cell plating, filtered through a 0.22um filter, and frozen at -20C prior to use. Media was diluted (1:55) and 2 uL was dispensed into all wells of a 1536-well assay plate (solid-bottom white plate; Greiner Bio One, Monroe, NC).
2. A Wako Pin-tool (Wako Automation, Richmond, VA) was used to transfer 16 nL of compounds (consisting of 7-plates in qHTS format, final concentration range 18.3 nM to 114 uM) or control Cilnidipine (final concentration range 623 nM to 80 uM).
3. 15 min. incubation at room temperature protected from light.
4. 2 uL of NLuc substrate (1:100 in Nano-Glo luciferase buffer; Nano-Glo luminescence assay, Promega, Madison, WI) was dispensed for a final assay volume of 4 uL.
5. Plates were centrifuged (121xg, 15 seconds) and incubated for 5 minutes.
6. Samples were read for luminescence on a ViewLux CCD imager (PerkinElmer). Data were normalized to no-enzyme (0% activity) and no-inhibitor (DMSO; 100%) controls and the resulting percent inhibition data were fitted to a 4-parameter Hill equation using NCATS in-house software.

SMILES	activity, negative = inhibition
COc1cc(N2CCC(N3CCN(C)CC3)CC2)ccc1Nc1ncc(Cl)c(-c2c[nH]c3ccccc23)n1	-3.63% (inactive)
COc1cccc2cc3c(c(O[C@@H]4O[C@H](CO[C@@H]5O[C@H](CO)[C@@H](O)[C@H](O)[C@H]5O)[C@@H](O)[C@H](O)[C@H]4O)c12)C(C)OC3=O (stereo not given in full)	-0.793% [at 25.7 µM] (inactive)
CCC(COC)n1nnc2c(Nc3ccc(OC)cc3C)nc(C)cc21 (stereo not given)	2.07% (inactive)
O=C(c1ccc2nccnc2c1)N1CCCCC1	4.33% (inactive)
O=C(/C=C\n1cnc(-c2cc(C(F)(F)F)cc(C(F)(F)F)c2)n1)N1CC(F)(F)C1	-4.5% (inactive)
CS(=O)(=O)N1CCC(NC(=O)c2[nH]ncc2NC(=O)c2c(Cl)cccc2Cl)CC1	1.28% (inactive)
C=C1[C@H](OC(C)=O)[C@H]2[C@@H](OC(C)=O)[C@](C)(OC(C)=O)C[C@]2(OC(C)=O)C(=O)[C@H](C)/C=C/C(C)(C)C(=O)[C@H](OC(=O)C(C)C)[C@H]1OC(C)=O	1.3% [at 25.7 µM] (inactive)
CCOC(=O)c1sc(NC(=O)[C@H](C(C)C)n2c(=O)[nH]c3ccccc3c2=O)nc1C	-3.63% (inactive)
N#Cc1ccc(C(=O)N2CCC3(CC2)N=C(N)c2c(F)ccc(F)c2N3)cn1	-14.3% (inactive)
COc1cc(-c2ncn(/C=C\C(=O)OC(C)C)n2)cc(C(F)(F)F)c1	-3.02% (inactive)
CC1(C(=O)O)CCCC2(C)C3CCC4CC3(CCC12)CC4=O (stereo not given)	-1.99% (inactive)
COC(=O)CC(O)C1OC(c2ccccc2)C(O)C1O (stereo not given)	-2.52% (inactive)
O=C(CCCCN1CCOCC1)Nc1ccc(-c2cccnc2)cc1	1.3% (inactive)
CC1=CC(=O)CC(C)(CO)C1(O)/C=C/C(C)O[C@@H]1O[C@H](CO)[C@@H](O)[C@H](O)[C@H]1O (stereo not given in full)	2.51% [at 25.7 µM] (inactive)
CC[C@]1(O)CC2CN(CCc3c([nH]c4ccccc34)[C@@](C(=O)OC)(c3cc4c(cc3OC)N(C=O)[C@H]3[C@@](O)(C(=O)OC)[C@H](OC(C)=O)[C@]5(CC)C=CCN6CC[C@]43[C@@H]65)C2)C1 (stereo not given in full)	1.92% (inactive)
CO[C@H]1/C=C\O[C@@]2(C)Oc3c(C)c(O)c4c(O)c(c5c(nc6cc(C)ccn65)c4c3C2=O)NC(=O)/C(C)=C\C=C/[C@H](C)[C@H](O)[C@@H](C)[C@@H](O)[C@@H](C)[C@H](OC(C)=O)[C@@H]1C	-19.7% (inactive)
C=C1CCCC2(C)CC3(OC)OC(=O)C(C)=C3CC12 (stereo not given)	-1.11% (inactive)
COc1ccc(CC2C(=O)NC(C)C(=O)N(C)C3Cc4ccc(cc4)Oc4cc(ccc4OC4OC(CO)C(O)C(O)C4O)CC(C(=O)NC(C)C(=O)NC(C)C(=O)N2C)N(C)C3=O)cc1 (stereo not given)	-5.37% [at 11.6 µM] (inactive)
COC(=O)c1cc(OC)c(O[C@@H]2O[C@@H](C)[C@H](O)[C@@H](O)[C@H]2O)c(OC)c1	-1.56% (inactive)
COC(=O)CC1CC(c2ccc(O)cc2)=NO1 (stereo not given)	-13.3% (inactive)

SMILES	activity, negative = inhibition
CC1(C)CC[C@]2(C(=O)O[C@@H]3O[C@H](CO)[C@@H](O)[C@H](O)[C@H]3O)CC[C@]3(C)C(=CCC4[C@@]5(C)C[C@@H](O)[C@H](O)[C@](C)(C(=O)O)C5CC[C@]43C)C2C1O (stereo not given in full)	-2.71% [at 25.7 µM] (inactive)
COc1ccc(C[C@H](N)C(=O)N[C@@H]2[C@H](O)[C@H](n3cnc4c(N(C)C)ncnc43)O[C@@H]2CO)cc1	3.44% (inactive)
CCCC(=O)C1CCN(c2ncnc3c2CN(C(=O)c2ccc(-c4ccccc4)cc2)CC3)CC1	0% (inactive)
C[C@]1(CO)CCC[C@]2(C)C3=C(CCC12)COC3 (stereo not given in full)	0% (inactive)
O=C(O)C1CN(Cc2ccc(-c3nc4cc(Cc5ccccc5F)ccc4s3)c(F)c2)C1	-0.199% [at 11.6 µM] (inactive)
CC(C)=CCc1cc(C(O)C2NC(=O)CNC(=O)C(Cc3c[nH]c4ccccc34)NC(=O)C3CCCN3C(=O)CNC(=O)C(C(C)C)NC(=O)CNC2=O)ccc1O (stereo not given) (cyclo(G[X4]GVGPW); configuration not given here)	-5.03% [at 11.6 µM] (inactive)
Cc1nc(Nc2n[nH]c3c2CN(C(=O)NC(CN(C)C)c2ccccc2)C3(C)C)c2sccc2n1 (stereo not given)	-0.971% (inactive)
FC(F)(F)c1cc(-c2ncn(/C=C\c3nnco3)n2)cc(C(F)(F)F)c1	1.19% (inactive)
COc1cc(Br)c(Nc2nc(-c3c(C)nc4ncccn34)cs2)c(Br)c1	-2.35% (inactive)
CC12CCC3c4ccc(OC5OC(C(=O)O)C(O)C(O)C5O)cc4CCC3C1CCC2O (stereo not given)	0% (inactive)
O=C(CN1C(=O)C2(CCCC2)NCC1c1cc(F)cc(F)c1)Nc1ccc2c(c1)CC1(C2)C(=O)Nc2ncccc21 (stereo not given)	3.53% (inactive)
C/C1=C\CC[C@H](C)CCO[C@@H]2O[C@H](CO[C@@H]3OC[C@](O)(COC1=O)[C@H]3O)[C@@H](O)[C@H](O)[C@H]2O	1.85% [at 25.7 µM] (inactive)
COc1cc(O)c2c(c1)C1=C[C@H](O)[C@@H](O)C[C@]1(C)OC2=O	-0.0763% (inactive)
Cc1cn(C2C=CC(CO)O2)c(=O)[nH]c1=O (stereo not given)	-3.83% (inactive)
Cn1nnc(-c2ccc(-c3ccc(N4C[C@H](COP(=O)(O)O)OC4=O)cc3F)cn2)n1	-18.4% (inactive)
CCN1CCN(Cc2ccc(Nc3ncc(F)c(-c4cc(F)c5nc(C)n(C(C)C)c5c4)n3)nc2)CC1	-1.44% (inactive)
N[C@H]1Cc2ccccc2N(O)C1=O	-0.473% (inactive)
CC1(C)CC[C@]2(C(=O)O[C@@H]3O[C@H](CO)[C@@H](O)[C@H](O)[C@H]3O)CC[C@]3(C)C(=CCC4[C@@]5(C)C[C@@H](O)[C@H](O)[C@@](C)(CO)C5CC[C@]43C)C2[C@@H]1O (stereo not given in full)	-14.2% [at 25.7 µM] (inactive)
C=C1C(=O)O[C@@H]2C/C(C)=C\C(=O)/C=C(\C)[C@@H](OC(=O)/C(C)=C\C)[C@H](O)[C@@H]12	-7.52% (inactive)
C[C@@H]1C[C@@H]([C@@H](O)C(C)(C)O)O[C@H]2C[C@@]3(C)C(=C12)C[C@H](O)[C@H]1[C@@]2(C)CCC(=O)C(C)(C)C2CC[C@@]13C (stereo not given in full)	4.88% [at 25.7 µM] (inactive)
